Results from PubChem BioAssay (NCATS).
Records with an inconclusive call do not appear. Where a call stands in place of a potency, no number is given. Activity calls are given as the source filed them. The call rests on the fitted dose curve; in most records, active means well fitted curve in the direction sought with a large enough effect; inconclusive means small, poorly fitted or top-dose-only effect, or another doubt; inactive means no such curve, though single readings can be large; an effect the other way counts as inactive or inconclusive.

What was measured:
[1] = biological target: Glutathione peroxidase 1 (Homo sapiens) (UniProt P07203); assay: Primary qHTS Assay for Inhibitors of Recombinant Selenoprotein Glutathione Peroxidase 1 (GPX1) (AID 1845191); further: nearly all actives have a fitted effect of over 65% in size; further: potency means the concentration at half of the fitted maximal effect
Method in brief: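 GR-coupled readout: NADPH consumption tracked by fluorescence, ex 340/em 450 nm, at t=0 and after 15 min at RT. Final mix 10 nM GPX1, 1 mM GSH, 0.5 mM CHP, 0.5 mM NADPH, 100 nM GR, 0.01% BSA, following 30 min enzyme–compound preincubation.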

[2] = biological target: Phospholipid hydroperoxide glutathione peroxidase GPX4 (Homo sapiens) (UniProt P36969); assay: Primary qHTS Assay for Inhibitors of Recombinant Selenoprotein Glutathione Peroxidase 4 (GPX4) (AID 1845192); further: series mostly up to about 50 µM; nearly all actives have a fitted effect of over 65% in size
Method in brief: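 Steps: GPX4 plus compound, 30 min RT; add GR/GSH/NADPH master mix; start with cumene hydroperoxide; read 340/450 nm fluorescence at 0 and 15 min. Finals were 200 nM GPX4, 1 mM GSH, 0.5 mM CHP, 0.5 mM NADPH, 100 nM GR.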

[3] = Primary fluorescence-based thiol-reactive (MSTI) qHTS assay for identification of artifact compounds. (AID 1845221); further: nearly all actives have a fitted effect of over 65% in size; further: potency means the concentration at half of the fitted maximal effect
Method in brief: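 MSTI probe at 4 uM final in 2% DMSO/PBS pH 7.4; compounds, 1 h at room temperature in dark. Fluorescence Ex/Em 525/598 nm, normalised to Acetyl-MSTI and MSTI, fitted to 4-parameter Hill.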

[4] = tested on: Nanoluciferase (engineered Oplophorus gracilirostris luciferase); assay: Primary Nanoluciferase (NLuc) qHTS assay for identification of artifact compounds. (AID 1845222); further: series mostly up to about 54 µM
Method in brief: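 Diluted conditioned medium from NLuc-expressing S16 cells treated with compounds for 15 min at room temperature, then Nano-Glo substrate added; luminescence read after 5 min. Percent inhibition versus no-enzyme and DMSO controls fitted to 4-parameter Hill equation.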

[5] = Primary redox qHTS assay for identification of artifact compounds. (AID 1845223)
Method in brief: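 Redox-cycling detection via DTT (250 uM final) oxidation coupled to Amplex Red (25 uM)/HRP (250 mU/mL) in HBSS. 15 min preincubation plus 30 min after DTT, room temperature. Ex/Em 525/598 nm; 4-parameter Hill fit against DMSO and 10 uM DA3003.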

[6] = biological target: Luciferin 4-monooxygenase (Photinus pyralis) (UniProt P08659); assay: Primary firefly luciferase (FLuc) qHTS assay for identification of artifact compounds. (AID 1845220); further: nearly all actives have a fitted effect of over 60% in size; further: potency means the concentration at half of the fitted maximal effect
Method in brief: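 D-luciferin and ATP (10 uM each, final) in Tris acetate buffer pH 7.6 were incubated with compounds for 15 min at room temperature. The reaction was started with 10 nM Photinus pyralis luciferase and luminescence read after 5 min. Percent inhibition was fitted to a 4-parameter Hill equation.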

Chain of Glutathione peroxidase 1 (Homo sapiens) (P07203 whole entry, looked up): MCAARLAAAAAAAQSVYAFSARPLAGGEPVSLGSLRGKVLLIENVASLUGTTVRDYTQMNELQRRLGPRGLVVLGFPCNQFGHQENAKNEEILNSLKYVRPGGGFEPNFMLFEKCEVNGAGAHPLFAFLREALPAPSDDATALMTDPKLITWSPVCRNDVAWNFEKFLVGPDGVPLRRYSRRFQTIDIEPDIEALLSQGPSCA
Chain of Phospholipid hydroperoxide glutathione peroxidase GPX4 (Homo sapiens) (P36969 whole entry, looked up): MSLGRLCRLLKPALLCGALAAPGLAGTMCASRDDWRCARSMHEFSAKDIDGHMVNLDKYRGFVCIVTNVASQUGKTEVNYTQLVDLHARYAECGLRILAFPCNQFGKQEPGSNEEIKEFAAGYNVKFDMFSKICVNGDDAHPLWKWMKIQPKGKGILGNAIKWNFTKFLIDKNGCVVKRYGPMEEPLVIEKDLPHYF

Compound | Potency [1] | Potency [2] | Potency [3] | Potency [4] | Potency [5] | Potency [6]
CCCc1cc(C)n(C)c(=O)c1CN(C)C(=O)c1cc(-c2ccc(N3CCN(C(C)C)CC3)nc2)cc2c1cnn2C(C)C | inactive | inactive | inactive | inactive | inactive | –
Cc1c(C(=O)NCc2cccnc2)nn(-c2ccc(Cl)cc2Cl)c1-c1ccc(Cl)cc1 | inactive | inactive | – | inactive | inactive | inactive
CC(C)(C)c1ccc(C(=O)Nc2cn3cc(-n4ccnc4)ccc3n2)cc1 | inactive | inactive | inactive | inactive | inactive | –
Cc1cc(F)ccc1[C@H]1C[C@@H](N2CCN3C(=O)CC[C@H]3C2)CCN1C(=O)N(C)[C@H](C)c1cc(C(F)(F)F)cc(C(F)(F)F)c1 | inactive | inactive | – | inactive | inactive | inactive
CCCCc1c(-c2ccc(OC)cc2)[nH]c2nccnc12 | inactive | – | inactive | inactive | inactive | inactive
C=C1C(=O)O[C@H]2/C=C(/C)[C@@H](OC(C)=O)C/C=C(\C)C[C@@H](OC(=O)/C(=C/C)COC(=O)/C(=C/C)CO)[C@@H]12 | inactive | – | inactive | inactive | inactive | inactive
CCCn1cc2c(nc(NC(=O)Nc3ccc(OC)cc3)n3nc(-c4ccco4)nc23)n1 | inactive | – | – | inactive | inactive | inactive
CNS(=O)(=O)c1ccccc1Nc1nc(Nc2ccc(N3CCN(C)CC3)cc2OC)ncc1Br | inactive | – | 2.67 µM (active) | inactive | inactive | –
C[C@@H](NC(=O)c1ccc(C#Cc2cccc(F)c2)cn1)C(C)(C)O | inactive | – | inactive | inactive | inactive | inactive
c1ccc(-c2ccc(CNc3nc(-c4ccccn4)nnc3-c3ccccc3)cc2)cc1 | inactive | – | inactive | – | inactive | inactive
Clc1cccc(COc2cncc(N3CCNCC3)n2)c1 | inactive | – | inactive | inactive | inactive | inactive
C=C1C(=O)O[C@@H]2C[C@H](C)[C@@H]3CC(=O)C(C)=C3C[C@H]12 | inactive | – | inactive | inactive | inactive | inactive
CN1CCN(C(=O)CN[C@@H]2C[C@H]2c2ccc(OCc3ccccc3)cc2)CC1 | inactive | – | inactive | inactive | inactive | inactive
C=C(C)[C@@H]1CC[C@]2(C(=O)O)CC[C@]3(C(=O)O)[C@H](CCC4[C@@]5(C)CCC(=O)C(C)(C)C5CC[C@]43C)C12 (stereo not given in full) | inactive | – | inactive | inactive | inactive | inactive
O=C(O)c1cc(N(Cc2ccc(C3CCCCC3)cc2)C(=O)c2ccc(Oc3ccccc3)cc2)ccc1O | inactive | – | inactive | inactive | inactive | inactive
S=C(c1ccc(-c2ccc(Cl)c(Cl)c2)o1)N1CCCCC1 | 25.5 µM (active) | – | – | inactive | inactive | 1.69 µM (active)
CC/C(C)=C/C(=O)OC1C(OC2(C)CCC3C(C4C(C)CCC42)C3(C)C)OC(C)C(O)C1O (stereo not given) | inactive | – | – | inactive | inactive | inactive
CC(=O)NC[C@H]1CN(c2ccc(N3CCSCC3)c(F)c2)C(=O)O1 | inactive | – | inactive | inactive | inactive | inactive
CC1CCCC[C@H]2C(=O)C=C[C@H](O)[C@@H]2CC(=O)O1 (stereo not given in full) | inactive | – | – | inactive | inactive | inactive
C/C=C/C=C/c1cc2c(C=O)c(O)c(CC=C(C)C)cc2o1 | inactive | – | 21.2 µM (active) | inactive | inactive | –
CC(=O)OC(C)(C)/C=C/C(=O)[C@](C)(O)[C@H]1C(O)C[C@@]2(C)[C@@H]3CC=C4[C@@H](C=C(O[C@@H]5O[C@H](CO)[C@@H](O)[C@H](O)[C@H]5O)C(=O)C4(C)C)[C@]3(C)C(=O)C[C@]12C (stereo not given in full) | inactive | – | inactive | inactive | inactive | inactive
Oc1cccc(-c2c3nc(c(-c4cccc(O)c4)c4ccc([nH]4)c(-c4cccc(O)c4)c4nc(c(-c5cccc(O)c5)c5ccc2[nH]5)CC4)C=C3)c1 | – | inactive | – | – | – | –
Cn1ncnc1[C@H]1c2n[nH]c(=O)c3cc(F)cc(c23)N[C@@H]1c1ccc(F)cc1 | inactive | – | inactive | inactive | inactive | inactive
C=C1C(=O)O[C@@H]2/C=C(\C)CC/C=C(/C=O)[C@H](OC)[C@@H](OC(=O)C(C)C)[C@@H]12 | inactive | – | inactive | – | inactive | inactive
C=C1C(=O)OC2CC(C)C(CCC(C)=O)=CCC12 (stereo not given) | inactive | – | inactive | inactive | inactive | inactive
C/C=C/[C@@H]1C=C[C@@H]2C[C@H](C)CC[C@H]2[C@]1(C)/C(O)=C1/C(=O)[C@@H](CO)N(C)C1=O | inactive | – | – | inactive | – | inactive
CC[C@H](C)/C=C(C)/C=C/C1=CC2=C(Cl)C(=O)[C@](C)(O)[C@H](OC(C)=O)[C@H]2CO1 | inactive | – | – | inactive | inactive | inactive
C/C=C/CCC1Cc2cc(O)c(CCCC)c(O)c2C(=O)O1 (stereo not given) | inactive | – | inactive | inactive | inactive | inactive
O=C(NCC(=O)N1CCCC1)Nc1ccc2cnccc2c1 | inactive | – | inactive | inactive | inactive | inactive
C=C1C(=O)O[C@@H]2C[C@@]3(C)C[C@@H](O)C[C@H](C)C3=C[C@H]12 | inactive | – | inactive | inactive | inactive | inactive
